Consider 22 compounds from PubChem BioAssay (EPA / NIEHS).

Test [1] has as its target Transcription factor E2F1 (Homo sapiens) (UniProt Q01094). Put plainly: ATG_E2F_CIS: Attagene CIS-FACTORIAL HepG2 Assay for human E2F Transcription Factor 1 (AID 2282935). The settings on record: HepG2 Attagene cis-reporter, E2F reporter RNA transcripts; actives raise or lower the signal. In a few lines: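 In this cis-factorial format, endogenous factor activity drives transfected reporters in HepG2; transcripts collected at 24 h are quantified by fluorescence after RT-PCR and capillary separation.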

Test [2] is described as follows: ATG_E_Box_CIS: Attagene CIS-FACTORIAL HepG2 Assay for human Enhancer Box (E-box) (AID 2282936). The following applies: HepG2 E-box cis-reporter transcription, actives raise or lower the signal. In a few lines:
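Measured 24 h post-dosing in HepG2 cells transfected with multiple cis-regulated reporter units, signal being reporter mRNA induction detected by fluorescent RT-PCR with capillary electrophoresis; gain or loss fitted against DMSO.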

Test [3] is described as follows: ATG_M_61_CIS: Attagene CIS-FACTORIAL HepG2 Assay for M61 Transcription Factor (Internal Marker) (AID 2282937). The settings on record: HepG2 Attagene CIS-FACTORIAL M61 internal marker reporter; actives raise or lower the signal. In outline: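 Cells were transfected with reporter units under cis-regulatory promoters, treated with chemicals for 24 h, then lysed for RNA. Reporter transcripts were quantified by RT-PCR and capillary electrophoresis, and activity was fitted bidirectionally against DMSO.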

Test [4] in a line: ATG_EGR_CIS: Attagene CIS-FACTORIAL HepG2 Assay for human Early Growth Response 1 (EGR1) (AID 2282938). The settings on record: HepG2 Attagene CIS-FACTORIAL EGR reporter mRNA; actives raise or lower the signal. In a few lines: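 Endogenous TF activity in HepG2 liver cells was gauged through cis-promoter reporter constructs transiently transfected. After 24 h dosing, reporter mRNA was quantified by RT-PCR and capillary electrophoresis, and curves fitted in both directions versus DMSO.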

A short description of test [5]: ATG_M_19_CIS: Attagene CIS-FACTORIAL HepG2 Assay for M19 Transcription Factor (Internal Marker) (AID 2282939). The settings on record: HepG2 Attagene CIS-FACTORIAL M19 internal marker reporter; actives raise or lower the signal. In a few lines:
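HepG2, MRTU transient transfection, 24 h dosing. Total RNA → RT-PCR → 6-FAM primer extension → HpaI digest → CE fluorescence. Bidirectional curve fit, DMSO negative control.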

Test [6] is described as follows: ATG_ERE_CIS: Attagene CIS-FACTORIAL HepG2 Assay for Estrogen Response Element (ERE) (AID 2282940). The following applies: HepG2 ERE cis-reporter, Attagene RNA transcript; actives raise or lower the signal. In a few lines: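 After a 24 h chemical treatment, RNA from reporter-transfected HepG2 cells is reverse-transcribed, PCR-amplified and fluorescently labelled. Fragments separated by capillary electrophoresis give reporter signal; DMSO serves as negative control.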

Test [7] is described as follows: ATG_Ets_CIS: Attagene CIS-FACTORIAL HepG2 Assay for human Erythroblast Transformation Specific (ETS) (AID 2282941). The following applies: HepG2 ETS cis-reporter transcription, actives raise or lower the signal. In a few lines: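 Bidirectional fit versus DMSO of reporter mRNA signal, detected by RT-PCR and capillary electrophoresis in HepG2 cells transiently transfected with cis-element reporters and dosed 24 h.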

Test [8] addresses Hepatocyte nuclear factor 3-beta (Homo sapiens) (UniProt Q9Y261). Put plainly: ATG_FoxA2_CIS: Attagene CIS-FACTORIAL HepG2 Assay for human Forkhead box A2 (FOXA2) (AID 2282942). The following applies: HepG2 cis-reporter transcription factor activity, 24 h; actives raise or lower the signal. In outline:
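Endogenous transcription factor activity was read in HepG2 cells carrying transiently transfected cis-promoter reporter units. After 24 h dosing, reporter mRNA was quantified by RT-PCR and capillary electrophoresis, and values fitted bidirectionally versus DMSO.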

Test [9] is described as follows: ATG_FoxO_CIS: Attagene CIS-FACTORIAL HepG2 Assay for human Forkhead box O (FoxO) (AID 2282943). The following applies: HepG2 Attagene cis-reporter, FoxO element, mRNA; actives raise or lower the signal. In a few lines:
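Values reflect reporter mRNA induction or loss in HepG2 cells 24 h post-dosing, fitted bidirectionally with DMSO as negative control and baseline. Detection used RT-PCR and fluorescence capillary electrophoresis.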

A short description of test [10]: ATG_GATA_CIS: Attagene CIS-FACTORIAL HepG2 Assay for human GATA Binding Protein (AID 2282944). The settings on record: HepG2 GATA cis-element reporter, Attagene multiplex mRNA; actives raise or lower the signal. In a few lines: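 Cells: HepG2, transiently transfected with cis-regulated reporter transcription units. Exposure: 24 h. Detection: RT-PCR plus capillary electrophoresis of FAM-labeled fragments. Analysis: bidirectional, DMSO as baseline.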

SMILES strings stand for the structures. Several values for one entry are separate records, joined by “and”; a condition that tells them apart may be missing. Identical values can stand only once. Activity calls are given as the source filed them. The calls were made as follows: active = hit-call score of the fitted dose curve at least 0.9, where 1 is the maximum; inactive = score below 0.9.

Chain of Transcription factor E2F1 (Homo sapiens) (Q01094 whole entry, looked up): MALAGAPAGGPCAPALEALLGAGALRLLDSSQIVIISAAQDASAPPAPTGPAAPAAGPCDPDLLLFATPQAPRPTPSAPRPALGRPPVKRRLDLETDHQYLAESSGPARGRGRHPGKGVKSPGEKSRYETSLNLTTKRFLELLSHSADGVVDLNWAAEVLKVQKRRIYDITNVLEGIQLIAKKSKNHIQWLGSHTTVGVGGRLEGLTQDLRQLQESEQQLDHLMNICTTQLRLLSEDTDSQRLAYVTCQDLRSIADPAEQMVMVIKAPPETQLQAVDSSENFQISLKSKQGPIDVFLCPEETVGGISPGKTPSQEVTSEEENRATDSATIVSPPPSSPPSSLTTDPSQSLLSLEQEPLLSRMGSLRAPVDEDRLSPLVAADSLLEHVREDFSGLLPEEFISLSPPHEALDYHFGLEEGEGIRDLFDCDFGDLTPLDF
Chain of Hepatocyte nuclear factor 3-beta (Homo sapiens) (Q9Y261 whole entry, looked up): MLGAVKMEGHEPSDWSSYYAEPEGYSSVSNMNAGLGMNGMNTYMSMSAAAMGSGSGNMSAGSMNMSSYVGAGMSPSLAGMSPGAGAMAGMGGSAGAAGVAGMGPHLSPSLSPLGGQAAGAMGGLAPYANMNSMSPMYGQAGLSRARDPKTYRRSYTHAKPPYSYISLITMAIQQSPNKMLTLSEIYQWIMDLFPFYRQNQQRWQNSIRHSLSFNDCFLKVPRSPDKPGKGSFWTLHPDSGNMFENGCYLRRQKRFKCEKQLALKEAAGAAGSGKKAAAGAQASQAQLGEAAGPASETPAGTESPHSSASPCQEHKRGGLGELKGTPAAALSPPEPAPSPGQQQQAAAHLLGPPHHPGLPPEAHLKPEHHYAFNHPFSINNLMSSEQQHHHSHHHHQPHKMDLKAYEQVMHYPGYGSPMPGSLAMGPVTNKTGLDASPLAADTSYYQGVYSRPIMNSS

Turning to `FC(F)(F)C(F)(F)C(F)(F)C(F)(F)C(F)(F)C(F)(F)CC1CO1` (stereo not drawn), the outcome in test [1], in [2], in [3], in test [4], in test [5] and in test [6] was inactive. For the same compound, the compound was called inactive in [7], in test [8], in test [9] and in test [10].
As to `CCC(=O)OCCc1ccccc1`, the call in test [1], in test [2], in test [3], in [4], in test [5] and in [6] was inactive. Also, the compound was called inactive in test [7], in [9] and in test [10].
`O=S(=O)(O)C(F)(F)C(F)(F)C(F)(F)C(F)(F)C(F)(F)C(F)(F)C(F)(F)F`: the outcome in [1], in test [2], in test [3], in test [4], in [5] and in test [7] was inactive. Also, the call in [8], in [9] and in test [10] was inactive. For the same compound, in test [6], the half-maximal activity concentration (AC50) is 48.4 µM (active) and 69.9 µM (active).
Regarding `O=C(O)C(F)(OC(F)(F)C(F)(OC(F)(F)C(F)(OC(F)(F)C(F)(F)C(F)(F)F)C(F)(F)F)C(F)(F)F)C(F)(F)F` (stereo not drawn), the compound was classed as inactive in [1], in [2], in test [3], in test [4], in [5] and in test [6]. The compound was classed as inactive in test [7], in test [8], in test [9] and in test [10].
On to `O=C(O)C=C(C(F)(F)F)C(F)(F)F`, for which the result in [1], in test [2], in test [3], in test [4], in [5] and in test [6] was inactive. For the same compound, the call in [7], in test [8], in test [9] and in test [10] was inactive.
Consider `O=C(Cl)C(F)(F)C(F)(F)C(F)(F)C(F)(F)C(F)(F)C(F)(F)C(F)(F)C(F)(F)F`, for which the result in [1], in test [2], in test [3], in [4], in [5] and in test [6] was inactive. Moreover, the result in test [7], in test [8], in [9] and in test [10] was inactive.
Regarding `FC(F)(F)C(F)(F)C(F)(F)N(C(F)(F)C(F)(F)C(F)(F)F)C(F)(F)C(F)(F)C(F)(F)F`, the call in test [1], in test [2], in test [3], in test [4], in [5] and in test [6] was inactive. The compound was called inactive in test [7], in test [8], in [9] and in [10].
Consider `[Co]`, for which the outcome in [1], in test [2], in test [3], in test [4], in [5] and in [6] was inactive. Also, the compound was called inactive in test [7], in test [8], in test [9] and in [10].
Turning to `O=C(O)C(F)(F)C(F)(F)C(F)(F)C(F)(F)C(F)(F)C(F)(F)C(F)(F)C(F)(F)C(F)(F)C(F)(F)C(F)(F)C(F)(F)C(F)(F)F`, the compound was called inactive in [1], in test [2], in test [3], in test [4], in test [5] and in test [6]. Moreover, the call in test [7], in [8], in test [9] and in [10] was inactive.
Turning to `C1COCCN1`, the outcome in test [1], in [2], in test [3], in test [4], in test [5] and in [6] was inactive. Also, the compound was called inactive in test [7], in test [9] and in [10].
For `FC(F)(F)C(F)(F)C(F)(F)C(F)(F)C(F)(F)CCI`, the result in test [1], in test [2], in test [3], in [4], in test [5] and in test [7] was inactive. For the same compound, the compound was classed as inactive in [8], in test [9] and in [10]. In addition, the AC50 in test [6] was 51.2 µM (active).
Regarding `O[Si](c1ccccc1)(c1ccccc1)c1ccccc1`, the outcome in test [1], in [3], in test [4], in test [5], in test [7] and in [8] was inactive. The call in test [9] and in test [10] was inactive. In addition, the concentration at half-maximal activity (AC50) was 15.8 µM (active) in test [2] and 12.8 µM (active) in test [6].
For `CCc1c(Br)c(Br)c(Br)c(Br)c1Br`, the compound was called inactive in [1], in test [2], in [3], in test [4], in [5] and in [6]. The result in test [7], in test [8], in test [9] and in test [10] was inactive.
On to `CNC(=S)NC`, for which the result in [1], in [2], in test [3], in [4], in test [5] and in test [6] was inactive. Moreover, the compound was classed as inactive in [7], in test [8], in test [9] and in test [10].
As for `C=CC/C=C/C/C=C/C/C=C/C`, the call in test [1], in test [2], in [3], in [4], in test [5] and in [6] was inactive. For the same compound, the result in [7], in test [8], in [9] and in [10] was inactive.
In the case of `C=CC(F)(F)C(F)(F)C(F)(F)C(F)(F)C(F)(F)C(F)(F)C(F)(F)C(F)(F)C=C`, the result in test [1], in [2], in [3], in [4], in [5] and in [7] was inactive. In addition, the result in test [8], in test [9] and in [10] was inactive. The AC50 in test [6] was 4.46 µM (active).
On to `Nc1ccc(Oc2cccc(Oc3ccc(N)cc3)c2)cc1`, for which the half-maximal activity concentration (AC50) in test [1] was 33.4 µM (active); in [2] it was 179 µM (active); in test [4] it was 26.2 µM (active); in test [5], 51.5 µM (active); in test [7], 112 µM (active); in test [9] it was 163 µM (active). For the same compound, in test [10], the AC50 was 135 µM (active). The compound was called inactive in [3], in test [6] and in test [8].
In the case of `O=S(=O)(OCC(F)F)C(F)(F)F`, the result in [1], in test [2], in test [3], in [4], in test [5] and in [6] was inactive. Moreover, the result in test [7], in [8], in test [9] and in [10] was inactive.
Regarding `C(=C(c1ccccc1)c1ccccc1)c1ccccc1`, the compound was called inactive in test [1], in test [2], in [3], in test [4], in test [5] and in test [7]. The compound was called inactive in [8], in test [9] and in test [10]. In [6], the AC50 was 0.0294 µM (active).
For the compound `FC(F)(Br)C(F)(F)C(F)(F)C(F)(F)C(F)(F)C(F)(F)Br`, the compound was called inactive in [1], in test [2], in test [3], in test [4], in [5] and in [7]. Further, the outcome in test [8], in [9] and in [10] was inactive. Moreover, the AC50 in test [6] was 8.15 µM (active).
`CCN(Cc1cccc(S(=O)(=O)O)c1)c1ccc(C(=C2C=CC(=[N+](CC)Cc3cccc(S(=O)(=O)O)c3)C=C2)c2ccc(O)cc2S(=O)(=O)[O-])cc1`: the compound was called inactive in test [1], in test [2], in test [3], in test [4], in test [5] and in [7]. Besides, the compound was called inactive in test [8], in test [9] and in test [10]. Besides, the AC50 in test [6] is 16.8 µM (active).
Turning to `O=C(O)C(F)(F)C(F)(F)C(F)(F)C(F)(F)C(F)(F)C(F)(F)C(F)(F)C(F)(F)C(F)(F)C(F)(F)C(F)(F)C(F)(F)F`, the outcome in [1], in test [2], in [3], in test [4], in test [5] and in [6] was inactive. Also, the outcome in test [7], in test [8], in test [9] and in test [10] was inactive.

A word on the AC50: it is the concentration at which the activity in the assay is half-maximal.
